Assay results as given in PubChem BioAssay (Tox21).
Results filed as inconclusive are left out. Active and inactive are the calls of the source. Unless noted, the call rests on the fitted dose curve.

Tests used:
[1] = Nuclear factor erythroid 2-related factor 2/antioxidant responsive element (Nrf2/ARE) small molecule agonists: qHTS cell viability counter screen in human keratinocytes (AID 1919968; active means well fitted curve in the direction sought with a large enough effect in the repeat runs; an effect the other way counts as inactive or inconclusive; further: nearly all actives have a fitted effect of over 55% in size; further: potency means the concentration at half of the fitted maximal effect)
Procedure, shortened: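 Cells of the KeratinoSens line were plated at 1,500 per well and left for 5 h before compound transfer from DMSO stocks. After a 23 h incubation (37 C, 5% CO2), CellTiter-Fluor was added. Signal was taken as fluorescence intensity 1 h later.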

[2] = Nuclear factor erythroid 2-related factor 2/antioxidant responsive element (Nrf2/ARE) small molecule agonists: luciferase reporter gene qHTS assay in human keratinocytes (AID 1919969); further: nearly all actives have a fitted effect of over 35% in size; further: potency means the concentration at half of the fitted maximal effect
[3] = target: Gonadotropin-releasing hormone receptor (Homo sapiens) (UniProt P30968); assay: Human gonadotropin-releasing hormone receptor (GnRHR) small molecule agonists, calcium flux assay in GnRHR-HEK293 cells (AID 1920063); further: nearly all actives have a fitted effect of over 35% in size
Sequence of Gonadotropin-releasing hormone receptor (Homo sapiens) (P30968 whole entry, looked up): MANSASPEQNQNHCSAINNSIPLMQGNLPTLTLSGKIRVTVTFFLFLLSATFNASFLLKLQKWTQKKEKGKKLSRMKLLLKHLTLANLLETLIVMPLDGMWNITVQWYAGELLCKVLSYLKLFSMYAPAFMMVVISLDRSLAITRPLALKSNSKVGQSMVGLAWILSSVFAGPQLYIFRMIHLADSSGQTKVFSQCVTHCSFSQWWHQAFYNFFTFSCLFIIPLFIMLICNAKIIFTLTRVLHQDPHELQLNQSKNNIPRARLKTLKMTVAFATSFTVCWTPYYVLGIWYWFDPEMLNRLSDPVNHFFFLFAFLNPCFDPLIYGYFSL
Procedure, shortened: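 Compounds dissolved in DMSO are pin-transferred onto dye-loaded GnRHR-HEK293 cells, which were seeded 18 h before at 37 C/5% CO2. Calcium signal is read as fluorescence intensity at 1 s intervals for 3 min.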

[4] = target: KiSS-1 receptor (Homo sapiens) (UniProt Q969F8); assay: Human kisspeptin (KISS1R) small molecule agonists, calcium flux assay in KISS1R-HEK293 cells (AID 1920064; active means well fitted curve in the direction sought with a large enough effect in the repeat runs; an effect the other way counts as inactive or inconclusive)
Sequence of KiSS-1 receptor (Homo sapiens) (Q969F8 whole entry, looked up): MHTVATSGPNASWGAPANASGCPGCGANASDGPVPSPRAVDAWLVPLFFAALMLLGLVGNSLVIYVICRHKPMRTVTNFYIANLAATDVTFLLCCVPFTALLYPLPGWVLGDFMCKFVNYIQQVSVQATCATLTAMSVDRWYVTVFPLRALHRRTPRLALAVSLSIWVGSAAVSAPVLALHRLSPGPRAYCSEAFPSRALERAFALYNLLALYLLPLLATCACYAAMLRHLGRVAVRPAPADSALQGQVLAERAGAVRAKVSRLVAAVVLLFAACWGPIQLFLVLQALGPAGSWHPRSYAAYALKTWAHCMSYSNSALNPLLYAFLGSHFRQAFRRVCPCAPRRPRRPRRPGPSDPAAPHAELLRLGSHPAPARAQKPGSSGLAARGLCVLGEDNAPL
Procedure, shortened: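 Cell line: HEK293, stable human KISS1R. Dye loading 1 h at 37 C after 18 h culture. Read: kinetic fluorescence, 480/540 nm, 3 min at 1 s intervals.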

[5] = G protein-coupled receptor (GPCR) small molecule agonists, calcium flux assay: HEK293 wild type cell line counter screen (AID 1920065)
Procedure, shortened: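 Tox21 10K compounds, 15 concentrations each in triplicate, pin-transferred in DMSO onto dye-loaded cells; kinetic read at 480/540 nm for 3 min, 1 s intervals.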

[6] = p53 small molecule agonists, cell-based qHTS assay with human liver microsomes (AID 1963577); further: potency means the concentration at half of the fitted maximal effect;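 on activation: p53 response element beta-lactamase reporter cells with liver microsomes plus NADPH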
Procedure, shortened: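 In this qHTS, p53 response-element beta-lactamase cells receive test compound together with a microsome/NADPH activating system (0.5 mg/mL final each) and are incubated 16 h at 37 C before LiveBLAzer fluorescence detection.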

[7] = p53 small molecule agonists, cell-based qHTS assay with rat liver microsomes: qHTS cell viability counter screen (AID 1963580); further: nearly all actives have a fitted effect of over 45% in size
Procedure, shortened: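 Cytotoxicity counter screen: intracellular ATP measured by CellTiter-Glo luminescence in the same wells as the beta-lactamase reporter read, on HCT-116 p53RE-bla cells exposed 16 h at 37 C to compounds with rat liver microsomes and NADPH, each 0.5 mg/mL final.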

[8] = target: 5-hydroxytryptamine receptor 2A (Homo sapiens) (UniProt P28223); assay: 5-hydroxytryptamine receptor 2A (HTR2A) small molecule antagonists, cell-based qHTS assay (AID 1963586); further: nearly all actives have a fitted effect of over 45% in size
Sequence of 5-hydroxytryptamine receptor 2A (Homo sapiens) (P28223 whole entry, looked up): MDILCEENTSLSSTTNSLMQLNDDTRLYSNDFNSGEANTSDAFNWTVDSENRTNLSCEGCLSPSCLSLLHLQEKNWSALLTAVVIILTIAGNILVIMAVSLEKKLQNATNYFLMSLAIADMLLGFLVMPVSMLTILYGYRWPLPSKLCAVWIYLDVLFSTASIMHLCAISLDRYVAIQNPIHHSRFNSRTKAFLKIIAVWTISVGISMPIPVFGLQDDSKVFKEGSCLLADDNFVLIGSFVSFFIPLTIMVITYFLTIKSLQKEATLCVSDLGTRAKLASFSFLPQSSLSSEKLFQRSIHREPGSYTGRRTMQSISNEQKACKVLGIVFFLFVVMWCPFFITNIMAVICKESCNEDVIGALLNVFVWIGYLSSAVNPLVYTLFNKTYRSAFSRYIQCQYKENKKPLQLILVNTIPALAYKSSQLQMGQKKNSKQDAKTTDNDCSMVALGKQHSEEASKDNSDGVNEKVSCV
Procedure, shortened: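 CHO cells stably expressing human HTR2A were plated for 18 h at 37 C, then loaded with calcium dye for 1 h. Compounds were preincubated 5 min at room temperature before DOI (4 nM solution) was added. Kinetic fluorescence was read for 3 min.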

[9] = target: 5-hydroxytryptamine receptor 2A (Homo sapiens) (UniProt P28223); assay: 5-hydroxytryptamine receptor 2A (HTR2A) small molecule agonists, cell-based qHTS assay (AID 1963587); further: nearly all actives have a fitted effect of over 30% in size; further: potency means the concentration at half of the fitted maximal effect
Procedure, shortened: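 CHO cells stably expressing human HTR2A, plated 18 h, loaded with calcium dye 1 h at 37 C. Agonist mode: compounds added and intracellular calcium fluorescence recorded kinetically for 2 min at 1 sec intervals.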

[10] = target: Muscarinic acetylcholine receptor M1 (Homo sapiens) (UniProt P11229); assay: Cholinergic receptor muscarinic 1 (CHRM1) small molecule antagonists, cell-based qHTS assay (AID 1963588); further: nearly all actives have a fitted effect of over 40% in size; further: potency means the concentration at half of the fitted maximal effect
Sequence of Muscarinic acetylcholine receptor M1 (Homo sapiens) (P11229 whole entry, looked up): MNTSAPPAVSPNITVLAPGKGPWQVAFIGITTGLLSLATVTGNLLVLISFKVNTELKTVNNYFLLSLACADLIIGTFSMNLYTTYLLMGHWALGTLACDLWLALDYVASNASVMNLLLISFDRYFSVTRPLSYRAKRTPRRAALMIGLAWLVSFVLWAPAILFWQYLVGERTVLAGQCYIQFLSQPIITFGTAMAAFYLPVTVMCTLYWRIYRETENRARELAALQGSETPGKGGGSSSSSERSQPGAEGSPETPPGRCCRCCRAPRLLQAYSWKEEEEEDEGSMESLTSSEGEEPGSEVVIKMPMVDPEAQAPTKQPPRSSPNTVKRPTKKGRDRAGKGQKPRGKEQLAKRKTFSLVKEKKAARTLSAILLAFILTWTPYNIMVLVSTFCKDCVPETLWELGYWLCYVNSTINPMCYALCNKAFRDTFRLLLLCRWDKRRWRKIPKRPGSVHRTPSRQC
Procedure, shortened: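 Compounds were tested at 15 concentrations in three independent runs. Dye-loaded CHRM1-CHO cells were exposed 5 min at room temperature before stimulation by acetylcholine added at 50nM. Intracellular calcium was read kinetically on FDSS for 3 min.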

[11] = target: Muscarinic acetylcholine receptor M1 (Homo sapiens) (UniProt P11229); assay: Cholinergic receptor muscarinic 1 (CHRM1) small molecule agonists, cell-based qHTS assay (AID 1963589); further: nearly all actives have a fitted effect of over 35% in size
Procedure, shortened: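 Homogeneous fluorescence calcium flux, agonist mode. Human M1-expressing CHO cells; compound dosed at 15 concentrations, three independent runs; signal sampled every 1 sec.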

[12] = cAMP Responsive Elements (CRE) small molecule agonists, cell-based qHTS assay (AID 1963590)
Procedure, shortened: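 HEK 293T cells stably bearing CRE-bla were plated at 2,000 cells per well and rested 18 h. Compounds, positive controls or DMSO were added for 3 h at 37 C. LiveBLAzer B/G substrate was then loaded for 2 h at room temperature.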

[13] = cAMP Responsive Elements (CRE) small molecule antagonists, cell-based qHTS assay (AID 1963591; active means well fitted inhibition curve with a large enough effect in the signal ratio in the repeat runs, not every such curve was filed as active; the % refers to the signal ratio; further: potency means the concentration at half of the fitted maximal effect)
Procedure, shortened: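 First, CRE-bla HEK293T cells settled 18 h at 37 C. Next, compound and 0.25 uM final NKH477 were applied for 3 h. Last, LiveBLAzer B/G substrate was loaded for 2 h at room temperature.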

[14] = target: Beta-2 adrenergic receptor (Homo sapiens) (UniProt P07550); assay: Adrenergic beta2 receptor (ADRB2) small molecule antagonists, cell-based qHTS assay (AID 1963592); further: series mostly up to about 92 µM; nearly all actives have a fitted effect of over 50% in size
Sequence of Beta-2 adrenergic receptor (Homo sapiens) (P07550 whole entry, looked up): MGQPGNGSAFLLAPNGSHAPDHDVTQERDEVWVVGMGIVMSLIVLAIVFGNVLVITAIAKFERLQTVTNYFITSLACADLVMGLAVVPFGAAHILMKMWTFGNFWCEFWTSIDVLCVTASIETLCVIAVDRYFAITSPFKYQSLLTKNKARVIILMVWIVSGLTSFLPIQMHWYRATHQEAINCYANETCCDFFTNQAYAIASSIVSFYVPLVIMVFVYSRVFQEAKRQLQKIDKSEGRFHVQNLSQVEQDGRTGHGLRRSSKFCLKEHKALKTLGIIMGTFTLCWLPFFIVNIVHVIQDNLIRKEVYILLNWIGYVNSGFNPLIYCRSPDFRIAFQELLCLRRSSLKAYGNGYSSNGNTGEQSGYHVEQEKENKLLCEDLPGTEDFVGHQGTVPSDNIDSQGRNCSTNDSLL
Procedure, shortened: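 Assay format: CHO-ADRB2 cells, 18-20hr seeding at 37C/5% CO2, then compound plus 1nM isoproterenol agonist mix for 0.5hr RT. Homogeneous time-resolved fluorescence cAMP detection after 1hr, expressed as 665/615 nm ratio.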

[15] = target: D(2) dopamine receptor (Homo sapiens) (UniProt P14416); assay: Dopamine D2 receptor (DRD2) small molecule agonists, cell-based qHTS assay (AID 1963594); further: nearly all actives have a fitted effect of over 35% in size
Sequence of D(2) dopamine receptor (Homo sapiens) (P14416 whole entry, looked up): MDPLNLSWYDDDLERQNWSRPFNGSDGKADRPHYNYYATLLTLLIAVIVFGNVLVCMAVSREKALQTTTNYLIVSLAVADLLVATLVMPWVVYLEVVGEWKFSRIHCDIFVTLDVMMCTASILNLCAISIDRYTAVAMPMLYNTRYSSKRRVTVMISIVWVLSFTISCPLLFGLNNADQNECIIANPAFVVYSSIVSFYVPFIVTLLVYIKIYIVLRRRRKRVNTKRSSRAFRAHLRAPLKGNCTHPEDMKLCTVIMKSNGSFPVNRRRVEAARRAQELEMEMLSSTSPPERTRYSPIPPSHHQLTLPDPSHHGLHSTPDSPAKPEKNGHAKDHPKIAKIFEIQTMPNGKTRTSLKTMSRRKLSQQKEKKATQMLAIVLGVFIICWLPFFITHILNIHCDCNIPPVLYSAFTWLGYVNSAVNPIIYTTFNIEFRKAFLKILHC
Procedure, shortened: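 HEK293 cells stably expressing human DRD2, pre-treated with PDE inhibitor Ro20-1724 (0.1 mM final) and compound 10 min at room temperature, then stimulated with NKH477 (200nM […]) for 30 min. cAMP read by HTRF (665/620 nm).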

[16] = target: D(2) dopamine receptor (Homo sapiens) (UniProt P14416); assay: Dopamine D2 receptor (DRD2) small molecule antagonists, cell-based qHTS assay (AID 1963595; active means well fitted inhibition curve with a large enough effect in the signal ratio in the repeat runs, with a control signal flat; the % refers to the signal ratio)
Procedure, shortened: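 In this cell-based antagonist screen, compounds act for 10 min at room temperature before a 30 min challenge with 12 nM quinpirole and 200 nM NKH477. cAMP is quantified by HTRF competition in DRD2-HEK293 cells containing 0.1 mM Ro20-1724.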

[17] = p53 small molecule agonists, cell-based qHTS assay with rat liver microsomes (AID 1963578)
Procedure, shortened: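 Agonist mode in p53RE-bla reporter cells, with compounds co-incubated 16 h at 37 C alongside 0.5 mg/mL rat liver microsomes and 0.5 mg/mL NADPH (final), followed by a 2 h LiveBLAzer detection step.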

[18] = p53 small molecule agonists, cell-based qHTS assay with human liver microsomes: qHTS cell viability counter screen (AID 1963579); further: nearly all actives have a fitted effect of over 45% in size
Procedure, shortened: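 Metabolically activated exposure: compounds, human liver microsomes and NADPH (0.5 mg/mL final apiece) were added to p53RE-bla cells seeded 5 h earlier, left 16 h at 37 C, and then assessed for viability by CellTiter-Glo luminescence.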

[19] = p53 small molecule agonists, cell-based qHTS assay: qHTS cell viability counter screen (AID 1963581); further: nearly all actives have a fitted effect of over 45% in size
Procedure, shortened: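 ATP content measured by luminescence in HCT-116 p53RE-bla cells treated 16 h at 37 C, same wells as the reporter screen.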

[20] = p53 small molecule agonists, cell-based qHTS assay (AID 1963582; active means well fitted activation curve with a large enough effect in the signal ratio in the repeat runs, not every such curve was filed as active; the % refers to the signal ratio)
Procedure, shortened: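 16 h compound exposure (37 C) of p53 response element–bla cells, preceded by 5 h recovery at 37 C/5% CO2; read-out via LiveBLAzer B/G FRET substrate, 2 h RT, fluorescence intensity.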

Measured: Potency

O=C(Nc1ccc2[nH]ccc2c1)c1cc2cc(F)ccc2n1Cc1cccc(F)c1
inactive: [2] | [3] | [4] | [5] | [6] | [7] | [8] | [9] | [10] | [11] | [12] | [14] | [15] | [16]
active: [1] 24.3 µM | [13] 61.1 µM

CC(C)CBr
inactive: [1] | [2] | [3] | [4] | [5] | [17] | [18] | [7] | [19] | [20] | [8] | [9] | [10] | [12] | [13] | [14] | [15] | [16]

CC(Cc1ccc(C(C)(C)C)cc1)CN1C[C@@H](C)O[C@@H](C)C1 (stereo not given in full)
active: [2] 61.1 µM | [10] 37.5 µM
inactive: [1] | [3] | [4] | [5] | [6] | [18] | [7] | [19] | [20] | [9] | [11] | [12] | [13] | [14] | [15]

C[N+]1(C)[C@@H]2CC[C@H]1CC(OC(=O)C(CO)c1ccccc1)C2 (stereo not given in full)
inactive: [1] | [2] | [3] | [4] | [5] | [6] | [18] | [19] | [8] | [9] | [11] | [12] | [13] | [14] | [16]

CCCCCCCCBr
inactive: [1] | [2] | [3] | [4] | [5] | [17] | [18] | [7] | [19] | [20] | [8] | [10] | [11] | [12] | [13] | [14] | [15] | [16]

CCOc1cc(OP(=S)(OC)OC)nc(CC)n1
inactive: [1] | [2] | [3] | [4] | [5] | [17] | [18] | [7] | [19] | [20] | [8] | [9] | [10] | [11] | [12] | [13] | [14] | [15] | [16]

C=C(Cl)CSC(=S)N(CC)CC
inactive: [1] | [3] | [4] | [5] | [6] | [18] | [20] | [8] | [9] | [11] | [12] | [13] | [14] | [15] | [16]
active: [2] 66.8 µM

O=C(Oc1ccc(Br)cc1)N1CCN2CCC1CC2
inactive: [1] | [2] | [3] | [4] | [5] | [17] | [18] | [7] | [19] | [20] | [8] | [9] | [11] | [12] | [13] | [14]

CCSC(=O)Cl
inactive: [1] | [2] | [3] | [4] | [5] | [6] | [18] | [7] | [19] | [20] | [9] | [11] | [12] | [14] | [15]

CC(C)N(C(=O)COc1nnc(C(F)(F)F)s1)c1ccc(F)cc1
inactive: [1] | [2] | [3] | [4] | [5] | [17] | [18] | [7] | [19] | [20] | [8] | [10] | [11] | [12] | [14] | [15] | [16]

Cc1cccc(Cc2cnc[nH]2)c1C
inactive: [1] | [2] | [3] | [4] | [5] | [6] | [18] | [7] | [19] | [8] | [9] | [10] | [11] | [12] | [14] | [15] | [16]

C=CCOC(C)=O
inactive: [1] | [2] | [3] | [4] | [5] | [6] | [18] | [19] | [20] | [8] | [10] | [11] | [14] | [16]

C#C[C@]1(O)C=C[C@H]2[C@@H]3CCC4=CC(=O)CC[C@@H]4[C@H]3CC[C@@]21CC
inactive: [1] | [2] | [3] | [4] | [5] | [17] | [18] | [7] | [19] | [20] | [8] | [9] | [10] | [11] | [14] | [15] | [16]

O=[N+]([O-])c1cc([N+](=O)[O-])c2ccccc2c1
inactive: [1] | [3] | [4] | [5] | [6] | [20] | [9] | [14] | [15]
active: [2] 17.2 µM

N[C@@H]1C[C@H]1c1ccccc1
active: [9] 8.49 µM
inactive: [1] | [2] | [3] | [4] | [5] | [17] | [18] | [7] | [19] | [20] | [8] | [11] | [12] | [15] | [16]

CCOP(=O)(OCC)O/C(=C/Cl)c1ccc(Cl)cc1Cl
inactive: [1] | [2] | [3] | [4] | [5] | [18] | [7] | [9] | [10] | [11] | [14] | [15] | [16]
active: [6] 2.57 µM

CC1(C)[C@H](C=C(Cl)Cl)[C@@H]1C(=O)O[C@@H](C#N)c1cccc(Oc2ccccc2)c1
inactive: [1] | [2] | [3] | [4] | [5] | [6] | [18] | [7] | [20] | [8] | [9] | [12] | [13] | [14] | [16]
